Each structure is given as a SMILES string. Records with an inconclusive call do not appear. A call without a number means that no potency is given here. Activity calls are given as the source filed them. Calls come from the whole dose curve; as a rule, active = well fitted inhibition curve with a large enough effect; inconclusive = small, poorly fitted or top-dose-only effect; inactive = no such curve, though single readings can be large or run the other way. Where a SMILES comes first, the peptide text is derived from it.

These results are taken from PubChem BioAssay (NCATS).

A short description of this assay: Primary qHTS for small molecule stabilizers of the endoplasmic reticulum resident proteome: Secreted ER Calcium Modulated Protein (SERCaMP) assay (AID 1508630). Conditions: SH-SY5Y GLuc-SERCaMP (Gaussia luciferase released on ER calcium loss) secretion, thapsigargin, luminescence; series mostly up to 38.4 µM. An excerpt:
Assay Provider: Brandon K. Harvey Ph.D.
National Institute on Drug Abuse, National Institutes of Health, Baltimore, MD
Endoplasmic reticulum (ER) dysregulation is associated with human pathologies including neurodegenerative, cardiovascular, muscular, and diabetic conditions. Maintenance of ER calcium is critical for functions of the ER and its depletion can lead to loss of ER resident proteins, in a process termed exodosis. Therapeutic compounds capable of attenuating the redistribution of ER proteins under pathological conditions may slow or stop disease progression. To identify such compounds, we performed a quantitative high-throughput screen (qHTS) using the SERCaMP assay, which monitors secretion of ER resident proteins triggered by calcium depletion.
SERCaMP was initially developed as a reporter of ER calcium homeostasis using a Gaussia luciferase with a modified signal peptide and carboxy-terminus (GLuc-SERCaMP), modifications that confer secretion of the reporter in response to ER calcium depletion (Henderson et al., 2014). The assay was used to screen 9,501 compounds, including a collection of drugs approved by the FDA (US), EMA (EU), NHI (Japan), and HC (Canada) regulatory agencies (Huang et al., 2011). Since the SERCaMP reporter reflects the exodosis phenomenon (Trychta et al., 2018a), compounds identified in the screen have the potential to prevent exodosis by different mechanisms such as stabilizing ER calcium or augmenting ERS retrieval.
1. Henderson, M.J., Wires, E.S., Trychta, K.A., Richie, C.T., and Harvey, B.K. (2014). SERCaMP: a carboxy-terminal protein modification that enables monitoring of ER calcium homeostasis. Mol Biol Cell 25, 2828-2839.
2. Huang, R., Southall, N., Wang, Y., Yasgar, A., Shinn, P., Jadhav, A., Nguyen, D.T., and Austin, C.P. (2011). The NCGC pharmaceutical collection: a comprehensive resource of clinically approved drugs enabling repurposing and chemical genomics. Sci Transl Med 3, 80ps16.
3. Trychta, K.A., Back, S., Henderson, M.J., and Harvey, B.K. (2018a). KDEL Receptors Are Differentially Regulated to Maintain the ER Proteome under Calcium Deficiency. Cell Rep 25, 1829-1840 e1826.
SEQUENCE No. (1, 2, 3, etc.); […] (e.g., Cells, Incubation, Reagent, etc.); VALUE and DESCRIPTION.
1; Reagent; 5 uL; 1000 SH-SY5Y cells per wells
3; Compound; 23 nL; Control inhibitor / compound library
5; Reagent; 100 nM; Thapsigargin
7; Reagent; 1 uL; 0.5x coelenterazine
8; Detection; Luminescence; ViewLux imaging system
NOTES (numbers refer to sequence above)
1; SH-SY5Y human neuroblastoma cells stably expressing GLuc-SERCaMP (SH-SY5Y-GLuc-ASARTDL) cells were seeded in 1,536 well white tissue culture treated plates (Corning, Cat# 7464) in DMEM-high glucose-sodium pyruvate (ThermoFisher Scientific, Cat #10569) supplemented with 10% bovine growth serum (Hyclone), 10 U/ml penicillin (Gibco), 10 ug/ml streptomycin (Gibco), and 20 mM HEPES.
2; Assay plates were incubated for 5 hour at 37C in a humidified incubator containing 5% CO2.
3; qHTS libraries (23 nl, final concentrations of 1.53 uM, 7.67 uM, 38.3 uM) or controls (neutral control: DMSO, positive control: dantrolene) were added using a Kalypsis pin-tool Robotic System equipped with 1536 pinheads.
4; Cells were then incubated for 16 hours at 37C, 5% CO2.
5; Thapsigargin was added at 100 nM to deplete ER calcium stores.
6; Cells were incubated for 4 hour (37 °C, 5% CO2)
7; Gaussia luciferase in the medium was measured by adding 1 ul of 0.5x coelenterazine (final concentration 0.07x) prepared in Gaussia Luciferase Glow Assay Buffer (Pierce), without addition of the Cell Lysis Buffer Reagent.
8; Luminescence was measured using a ViewLux […] CCD imaging system (Perkin Elmer) equipped with clear filters. […] The same controls were also used for the calculation of the Z' factor, a measure of assay quality control, as previously described (Zhang et al., 1999). […]
In general terms: Quantitative high-throughput screening tests each substance at several concentrations.
Take `C=C(C)[C@H]1C2C(=O)O[C@H]1[C@H]1OC(=O)[C@@]34O[C@@H]3C[C@]2(O)[C@@]14C`: the Potency entry is “inactive”.

For `C[C@H](N)C(=O)N[C@@H](C)C(=O)N[C@@H](Cc1ccccc1)C(=O)CCl` (HELM PEPTIDE1{A.A.F.[ClC[*:1]]}$$$$V2.0), the Potency result was “inactive”. With `O=NN1CCCC1c1cccnc1` (stereo not given), the Potency entry was “inactive”. Regarding `CC[N+](CC)(CCCNC1=CC(=O)C(NCCC[N+](CC)(CC)Cc2ccccc2)=CC1=O)Cc1ccccc1`, the Potency result is “inactive”.

For the compound `Cc1o[nH]c(=O)c1C[C@H](N)C(=O)O`, the Potency result was “inactive”. On the same count and under the same terms, the same measure for `CC1=C(O)C(=O)[C@@H]2O[C@@H]2C1=O`: “inactive”.

Take `COC(C/C=C/C=C/CC/C=C\CC(C)/C=C\C(=C/C(=O)O)CC(=O)O)/C(C)=C\C=C(/C)C(=O)O` (stereo not given): the activity change, negative = inhibition is -26.8% [at 3.88 µM] (inactive). For the compound `c1ccc(C2CNCc3ccccc32)cc1` (stereo not given), the Potency entry was “inactive”. Consider `COc1cccc2c1cc([N+](=O)[O-])c1c(C(=O)O)cc3c(c12)OCO3`, for which the Potency result was “inactive”. On the same count and under the same terms, next, `N#Cc1c(Oc2cccc(OS(=O)(=O)CCCC(F)(F)F)c2)cccc1C(F)(F)F`: “inactive”; `CCCCC[C@H]1C(=O)O[C@H](C)[C@H](NC(=O)c2cccc(NC=O)c2O)C(=O)O[C@@H](C)[C@@H]1OC(=O)CC(C)C`: “inactive”; `N[C@@H](Cn1cc(I)c(=O)[nH]c1=O)C(=O)O`: “inactive”. As to `Oc1ccc2c3c1O[C@H]1c4[nH]c5c(c4C[C@@]4(O)[C@@H](C2)N(CC2CC2)CC[C@]314)C[C@]1(O)[C@H]2Cc3ccc(O)c4c3[C@@]1(CCN2CC1CC1)[C@@H]5O4`, the Potency entry is “inactive”. Regarding `O[C@@H]1CCCC[C@@H]1N1CCC(c2ccccc2)CC1`, the Potency entry was “inactive”. As to `CC1(C)OC1COc1c2occc2cc2ccc(=O)oc12` (stereo not given), the Potency entry was “inactive”. As for `CCCCC/C=C\C/C=C\C/C=C\C=C\[C@H](CCCC(=O)O)OO`, the activity change, negative = inhibition was -17.5% [at 0.478 µM] (inactive). As for `CC1(C)[C@@H](O)C[C@H]2[C@](C)(O)[C@@H]3CC[C@H]4[C@@H](O)[C@@]3(C[C@@H](O)[C@@]21O)C[C@@]4(C)O`, the Potency entry is “inactive”.

On to `C=C1C(=O)O[C@@H]2C[C@@H](C)[C@@H]3C=CC(=O)[C@@]3(C)[C@@H](O)[C@H]12`, for which the Potency entry is “inactive”.

Turning to `Cc1ncc(C[n+]2csc(CCO)c2C)c(=O)[nH]1`, the Potency entry was “inactive”. In the case of `COc1ccc2[nH]c3c(c2c1)CCNC3C` (stereo not given), the Potency entry is “inactive”. Still for that read-out and setting: next, `CC(C)(O)[C@@H]1[C@H]2OC(=O)[C@@H]1[C@]1(O)C[C@H]3O[C@]34C(=O)O[C@H]2[C@@]14C` (tested in a mixture with another compound): “inactive”; `COc1ccc2c(CCN)c[nH]c2c1`: “inactive”. Consider `C[C@H]1O[C@@H](O[C@H]2[C@@H](O)C[C@H](O[C@H]3[C@@H](O)C[C@H](O[C@H]4CC[C@]5(C)C6CC[C@]7(C)[C@@H](C8=CC(=O)OC8)CC[C@]7(O)C6CC[C@@H]5C4)O[C@@H]3C)O[C@@H]2C)C[C@H](O)[C@@H]1O` (stereo not given in full), for which the Potency result was “inactive”. With `O=C1CC[C@@]2(O)[C@H]3Cc4ccc(O)c5c4C2(CCN3CC2CC2)[C@H]1O5`, the Potency result was “inactive”. With `C=CCN1C[C@H](C)N([C@@H](c2ccccc2)c2ccc(C(=O)N(CC)CC)cc2)C[C@H]1C`, the Potency entry is “inactive”.

Take `O=C(/C=C\c1ccc(Cl)cc1)N[C@@]12CCC(=O)[C@@H]3Oc4c(O)ccc5c4[C@@]31CCN(CC1CC1)[C@@H]2C5`: the Potency result was “inactive”. Still for that read-out and setting: next, `c1ccc(C[C@@H](c2ccccc2)N2CCCCC2)cc1`: “inactive”; `CCN1C[C@]2(COC(=O)c3ccccc3N3C(=O)C[C@H](C)C3=O)CC[C@H](OC)[C@@]34[C@@H]5C[C@H]6[C@H](OC)[C@H]5[C@](O)(C[C@@H]6OC)[C@@](O)([C@@H](OC)[C@@H]23)[C@@H]14`: “inactive”. Regarding `CCCCCCCCCCCCCCCCOC[C@H](COP(=O)([O-])OCC[N+](C)(C)C)OC(C)=O`, the activity change, negative = inhibition was -28.3% [at 3.88 µM] (inactive). Consider `COc1ccc(CCN)cc1O`, for which the Potency entry is “inactive”.

`NCCc1cccc(O)c1`: the Potency result is “inactive”. Same read-out and setting: next, `N[C@H](CP(=O)(O)O)C(=O)O`: “inactive”; `COc1ccc(C[C@H]2NC[C@H](O)[C@@H]2OC(C)=O)cc1`: “inactive”. On the same count and under the same terms, next, `NC1(c2ccccc2Cl)CCCCC1=O` (stereo not given): “inactive”; `C[C@](N)(CCP(=O)(O)O)C(=O)O`: “inactive”; `O=[N+]([O-])c1ccc(O[C@@H]2O[C@H](CO)[C@@H](O)[C@H](O)[C@H]2F)c([N+](=O)[O-])c1`: “inactive”. For `CN1[C@@H]2CC[C@H]1CC(OC(=O)N1Cc3ccccc3NC1=O)C2` (stereo not given in full), the Potency entry was “inactive”. For the compound `CC(=O)C1=C(O)[C@@H]2[C@@H]3c4c[nH]c5cccc(c45)C[C@@H]3C(C)(C)N2C1=O`, the Potency entry is “inactive”.

In the case of `CC(CN)CC(=O)O` (stereo not given), the Potency result is “inactive”.

As to `CCCC[C@H]1C(=O)O[C@H](C)[C@H](NC(=O)c2cccc(NC=O)c2OC)C(=O)O[C@@H](C)[C@@H]1OC(=O)CC(C)C`, the Potency entry is “inactive”.
